About 83,000 compounds went through this panel and 20% of them were active in at least one assay; those are over-represented in the sample as a whole.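 In brief: 96-well plates, 48 h treatment, single concentration, percent growth endpoint.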 Calls of active or inactive are those of the source. The calls were made as follows: active = growth percent below 10; inactive = the rest.

This test relates to DU-145 prostate. Kind of test: NCI-60 one-dose screen, 48 h (100 = growth as untreated, 0 = no growth, -100 = all killed). To be noted: 10 µM unless noted.
In the case of `O=C(CCCCC(=O)N/N=C\c1ccccc1O)N/N=C\c1ccccc1O`, the growth is 45.1% (inactive). As to `COc1cc(-c2nc(C(=O)NCC(=O)NO)nn2-c2ccc(Cl)cc2)cc(OC)c1OC`, the growth was 107% (inactive). As for `O=c1ccccc(-c2ccc(Br)cc2)c1O`, the growth was 20.3% (inactive).

Take `Cc1cc2nc(NC(=O)CN3CCN(CCN4C(=O)c5cccc6cccc(c56)C4=O)CC3)sc2cc1C`: the growth is 91.7% (inactive).

Consider `COc1cc(C(=O)/C=C/c2cccnc2Nc2ccc(Cl)cc2)cc(OC)c1OC`, for which the growth was -59.2% (active). Then `COc1ccc(-c2nnc(SCC(=O)c3ccc(Cl)cc3)o2)cc1`, with 108% (inactive); and `COc1cc(/C=C/C(=O)Nc2cccnc2Nc2ccc(F)cc2)cc(OC)c1OC`, with 110% (inactive). To `O=C1/C(=C/c2ccccc2O)N=C2SCCCN12` belongs 103% (inactive).

Take `CC(C)(CCCN=C(N)Nc1ccc(Cl)cc1)c1ccc(F)cc1`: the growth is 80.1% (inactive). Then `CCCCC[C@H]1C/C=C2/C(=O)C=C[C@@H]2C/C=C\CCCC(=O)O1`, with -32.4% (active); and `COc1ccc2c(c1)C(=O)/C(=C/c1ccccn1)CC2`, with 26.1% (inactive); and `C=C1C(=O)O[C@H]2[C@H]1CC/C(COC(=O)NCCc1ccc(OC)c(OC)c1)=C\CC[C@@]1(C)O[C@@H]21`, with 39.5% (inactive). Then `COc1cc(-c2nn(-c3ccc(Br)cc3)cc2C(=O)O)ccc1O`, with 103% (inactive). Then `CCCCCC(=O)Oc1ccc(/C(=C(\C)c2ccc(OC)cc2)c2ccc(OCCN3CCCCC3)cc2)cc1`, with 79.8% (inactive); and `COC(=O)[C@@H]1CCCN1C(=O)[C@@H]1CCCN1C(=O)[C@H](Cc1ccccc1)NC(=S)Nc1cc(C(F)(F)F)cc(C(F)(F)F)c1`, with 40.4% (inactive).

The values are drawn from PubChem BioAssay (NCI).
